# Article PMC5540273 (PLoS ONE, 2017)
# Tested on: NEK11
# Details: concentration: 1 μM, replicates: in singlicate; n = 1
# 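Also: KINOMEscan kinase panel screen.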
row,Structure (SMILES),%Inh
1,COc1ccc(Nc2nccc(N3CCC(NC(=O)C(C)c4ccc(Cl)cc4)CC3)n2)cc1 (stereo not shown) [GSK1379812],0%
2,CCc1ccc(-c2ccc3c(c2)-c2n[nH]cc2S(=O)(=O)N3C)cc1,0%
3,CC(=O)c1c(C)c2cnc(Nc3ccc(N4CCNCC4)cn3)nc2n(C2CCCC2)c1=O,0%
4,Cn1cncc1C(=O)NC1CCN(c2ccnc(Nc3ccc(F)cc3)n2)C1 (stereo not shown) [GSK1379717],0%
5,CNc1cc(-c2ccc3c(N)n[nH]c3c2)nc(N)n1 [GSK2224810],0%
6,CN1c2ccc(-c3ccc(C(N)=O)cc3)cc2-c2[nH]ncc2S1(=O)=O,0%
7,COc1ccc(-c2coc3ccc(-c4nnc(C)o4)cc23)cc1,0%
8,Cc1ccc(NC(=O)Nc2ccccc2F)cc1-c1ccc(C(=O)Nc2ccncc2)cc1 [GSK1398477],0%
9,O=C(Nc1n[nH]c2nc(-c3ccco3)c(Br)cc12)C1CCN(Cc2ccccc2)C1.O=C(O)[C@H](O)[C@@H](O)C(=O)O (stereo not shown) [SB-742034],1%
10,FC(F)(F)c1ccccc1-c1cc(-c2c[nH]nc2-c2ccccn2)ccn1 [GW679396],10%
11,COc1nccc(-c2c(-c3ccc(F)cc3)ncn2CCCN2CCOCC2)n1 [SB-282852],2%
12,COc1cccc(CNC(=O)NC2CCN(c3ccnc(Nc4ccc(F)cc4)n3)C2)c1 (stereo not shown) [GSK1379723],0%
13,COC(=O)C(NC(=O)NC1CCN(c2ccnc(Nc3ccc(F)cc3)n2)C1)c1ccccc1 (stereo not shown) [GSK1379712],0%
